# Only a selection was taken, and the strongest signals are over-represented in it overall.
# B1: Gal 8 (Mus musculus), Q9JL15 (protein)
# chain: MGGSHHHHHHGMASMLSLNNLQNIIYNPIIPYVGTITEQLKPGSLIVIRGHVPKDSERFQVDFQLGNSLKPRADVAFHFNPHFKRSSCIVCNTLTQEKWGWEEITYDMPFRKEKSFEIVFMVLKNKFQVAVNGRHVLLYAHRISPEQIDTVGIYGKVNIHSIGFRFSSASALPHTLGDLQSMETSALGLTQINRENIQKPGKLQLSLPFEARLNASMGPGRTVVIKGEVNTNARSFNVDLVAGKTRDIALHLNPHLNVKAFVRNSFLQDAWGEEERNITCFPFSSGMYFEMIIYCDVREFKVAINGVHSLEYKHRFKDLSSIDTLSVDGDIRLLDVRSW
# Tests used:
# Test in all cases: glycan array binding signal (z-score within array); higher = stronger binding
# Conditions in all cases: glycan notation: IUPAC condensed, linker removed; mutation: R82H, R255H
# [1] = molecular target: Fuc(a1-2)Gal(b1-3)GlcNAc(b1-3)[Gal(b1-4)GlcNAc(b1-6)]Gal(b1-4)Glc
# Procedure, shortened: (§1)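 Arrays were curated from the Consortium for Functional Glycomics database, 3228 in total, and kept only where the protein sequence was available. Binding is expressed as a within-array Z-score. This score was averaged across arrays of the same protein sequence at different concentrations or buffers and across linkers, and negative values can be read as non-binding.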
# [2] = molecular target: Fuc(a1-2)Gal(b1-3)[Fuc(a1-4)]GlcNAc(b1-2)Man(a1-3)[Fuc(a1-2)Gal(b1-3)[Fuc(a1-4)]GlcNAc(b1-2)Man(a1-3)]Man(b1-4)GlcNAc(b1-4)GlcNAc
# Procedure, shortened: as §1
# [3] = molecular target: Fuc(a1-2)[Gal(a1-3)]Gal(b1-3)GlcNAc(b1-2)Man(a1-3)[Fuc(a1-2)[Gal(a1-3)]Gal(b1-3)GlcNAc(b1-2)Man(a1-6)]Man(b1-4)GlcNAc(b1-4)GlcNAc
# Procedure, shortened: as §1
# [4] = molecular target: Fuc(a1-2)[Gal(a1-3)]Gal(b1-4)GlcNAc(b1-6)GalNAc
# Procedure, shortened: as §1
# [5] = molecular target: Fuc(a1-2)[GalNAc(a1-3)]Gal
# Procedure, shortened: as §1
# [6] = molecular target: Fuc(a1-2)[GalNAc(a1-3)]Gal(b1-3)GalNAc(b1-3)Gal(a1-4)Gal(b1-4)Glc
# Procedure, shortened: as §1
# [7] = molecular target: Fuc(a1-2)[GalNAc(a1-3)]Gal(b1-3)GlcNAc(b1-2)Man(a1-3)[Fuc(a1-2)[GalNAc(a1-3)]Gal(b1-3)GlcNAc(b1-2)Man(a1-6)]Man(b1-4)GlcNAc(b1-4)GlcNAc
# Procedure, shortened: as §1
# [8] = molecular target: Fuc(a1-2)[GalNAc(a1-3)]Gal(b1-4)GlcNAc(b1-2)Man(a1-3)[Fuc(a1-2)[GalNAc(a1-3)]Gal(b1-4)GlcNAc(b1-2)Man(a1-6)]Man(b1-4)GlcNAc(b1-4)GlcNAc
# Procedure, shortened: as §1
# [9] = molecular target: Fuc(a1-2)[GalNAc(a1-3)]Gal(b1-4)GlcNAc(b1-3)Gal(b1-4)GlcNAc
# Procedure, shortened: as §1
# [10] = molecular target: Fuc(a1-2)[GalNAc(a1-3)]Gal(b1-4)GlcNAc(b1-3)[Fuc(a1-2)[GalNAc(a1-3)]Gal(b1-4)GlcNAc(b1-6)]GalNAc
# Procedure, shortened: as §1
# [11] = molecular target: Fuc(a1-3)[Gal(b1-4)]GlcNAc(b1-6)GalNAc
# Procedure, shortened: as §1
# [12] = molecular target: Fuc(a1-3)[Gal3S(b1-4)]Glc
# Procedure, shortened: as §1
# [13] = molecular target: Fuc(a1-4)GlcNAc
# Procedure, shortened: as §1
# [14] = molecular target: Gal(a1-3)Gal(b1-3)GlcNAc(b1-2)Man
# Procedure, shortened: as §1
# [15] = molecular target: Gal(a1-3)[Gal(a1-4)]Gal(b1-4)GlcNAc
# Procedure, shortened: as §1
# [16] = molecular target: Gal(a1-4)Gal(b1-4)Glc
# Procedure, shortened: as §1
# [17] = molecular target: Gal(b1-2)Gal
# Procedure, shortened: as §1
# [18] = molecular target: Gal(b1-3)GalNAc
# Procedure, shortened: as §1
# [19] = molecular target: Gal(b1-3)GalNAc(b1-3)Gal(a1-4)Gal(b1-4)Glc
# Procedure, shortened: as §1
# [20] = molecular target: Gal(b1-3)GalNAc(b1-4)Gal(b1-4)Glc
# Procedure, shortened: as §1
# [21] = molecular target: Gal(b1-3)GlcNAc(a1-3)Gal(b1-4)GlcNAc
# Procedure, shortened: as §1
# [22] = molecular target: Gal(b1-3)GlcNAc(b1-3)Gal(b1-4)Glc
# Procedure, shortened: as §1
# [23] = molecular target: Gal(b1-3)GlcNAc(b1-6)GalNAc
# Procedure, shortened: as §1
# [24] = molecular target: Gal(b1-3)[Fuc(a1-4)]GlcNAc(b1-6)GalNAc
# Procedure, shortened: as §1
# [25] = molecular target: Gal(b1-4)GlcNAc(b1-2)Man
# Procedure, shortened: as §1
# [26] = molecular target: Gal(b1-4)GlcNAc(b1-3)Gal(b1-4)GlcNAc(b1-2)Man(a1-3)[Gal(b1-4)GlcNAc(b1-3)Gal(b1-4)GlcNAc(b1-2)Man(a1-6)]Man(b1-4)GlcNAc(b1-4)GlcNAc
# Procedure, shortened: as §1
# [27] = molecular target: Gal(b1-4)GlcNAc(b1-3)Gal(b1-4)GlcNAc(b1-3)Gal(b1-4)GlcNAc(b1-3)Gal(b1-4)GlcNAc(b1-3)Gal(b1-4)GlcNAc(b1-2)[Gal(b1-4)GlcNAc(b1-3)Gal(b1-4)GlcNAc(b1-3)Gal(b1-4)GlcNAc(b1-3)Gal(b1-4)GlcNAc(b1-3)Gal(b1-4)GlcNAc(b1-6)]Man(a1-6)[Gal(b1-4)GlcNAc(b1-3)Gal(b1-4)GlcNAc(b1-3)Gal(b1-4)GlcNAc(b1-3)Gal(b1-4)GlcNAc(b1-3)Gal(b1-4)GlcNAc(b1-2)Man(a1-3)]Man(b1-4)GlcNAc(b1-4)[Fuc(a1-6)]GlcNAc
# Procedure, shortened: as §1
# [28] = molecular target: Gal(b1-4)GlcNAc(b1-3)Gal(b1-4)GlcNAc(b1-3)Gal(b1-4)GlcNAc(b1-3)Gal(b1-4)GlcNAc(b1-3)Gal(b1-4)GlcNAc(b1-3)Gal(b1-4)GlcNAc(b1-2)Man(a1-3)[Gal(b1-4)GlcNAc(b1-3)Gal(b1-4)GlcNAc(b1-3)Gal(b1-4)GlcNAc(b1-3)Gal(b1-4)GlcNAc(b1-3)Gal(b1-4)GlcNAc(b1-3)Gal(b1-4)GlcNAc(b1-2)Man(a1-6)]Man(b1-4)GlcNAc(b1-4)GlcNAc
# Procedure, shortened: as §1
binder,measurement,setting,value
B1,glycan array binding signal (z-score),[1],1.15
same,glycan array binding signal (z-score),[2],-0.083
same,glycan array binding signal (z-score),[3],4.77
same,glycan array binding signal (z-score),[4],-0.168
same,glycan array binding signal (z-score),[5],-0.248
same,glycan array binding signal (z-score),[6],-0.253
same,glycan array binding signal (z-score),[7],7.3
same,glycan array binding signal (z-score),[8],6.58
same,glycan array binding signal (z-score),[9],-0.08
same,glycan array binding signal (z-score),[10],0.117
same,glycan array binding signal (z-score),[11],-0.212
same,glycan array binding signal (z-score),[12],-0.192
same,glycan array binding signal (z-score),[13],0.01
same,glycan array binding signal (z-score),[14],-0.263
same,glycan array binding signal (z-score),[15],-0.236
same,glycan array binding signal (z-score),[16],-0.18
same,glycan array binding signal (z-score),[17],-0.193
same,glycan array binding signal (z-score),[18],-0.251
same,glycan array binding signal (z-score),[19],-0.235
same,glycan array binding signal (z-score),[20],-0.226
same,glycan array binding signal (z-score),[21],-0.269
same,glycan array binding signal (z-score),[22],-0.263
same,glycan array binding signal (z-score),[23],-0.274
same,glycan array binding signal (z-score),[24],-0.243
same,glycan array binding signal (z-score),[25],-0.197
same,glycan array binding signal (z-score),[26],0.454
same,glycan array binding signal (z-score),[27],6
same,glycan array binding signal (z-score),[28],7.05

# From the supplement of paper PMC8728848
